Potency data for 14 compounds are collected here from PubChem BioAssay (NCATS).

The nature of assay [1]: qHTS of pediatric cancer cell lines to identify multiple opportunities for drug repurposing: Confirmatory screen for NB-EBc1 cells (AID 1347115).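 Also: cells exposed to compound for 48 h before the viability read; nearly all actives have a fitted effect of over 45% in size.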 The gist of the method: (§1)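 Cells (500-1,000/well) in growth media were settled 5 h at 37 degrees C, then given compounds for 48 h. Viability was read as CellTiter-Glo luminescence. Primary runs used MIPE at 11 points (0.78 nM-46 µM) and NPC at 8 points (0.59 nM-46 µM); follow-ups used 11 points.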

Assay [2] is described as follows: qHTS of pediatric cancer cell lines to identify multiple opportunities for drug repurposing: Confirmatory screen for SJ-GBM2 cells (AID 1347116). Also: nearly all actives have a fitted effect of over 60% in size. The gist of the method: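 Viability measured as metabolically active cells via CellTiter-Glo luminescence following 48 hours of compound exposure, 11-point dilutions in confirmatory testing. 500-1,000 cells/well plated 5 hours before dosing; controls were DMSO and 2.3 µM bortezomib.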

Assay [3] in a line: qHTS of pediatric cancer cell lines to identify multiple opportunities for drug repurposing: Confirmatory screen for BT-37 cells (AID 1347117). Also: nearly all actives have a fitted effect of over 55% in size. The gist of the method:
as §1

Assay [4] is described as follows: qHTS of pediatric cancer cell lines to identify multiple opportunities for drug repurposing: Confirmatory screen for U-2 OS cells (AID 1347122). Also: nearly all actives have a fitted effect of over 65% in size. The essentials:
as §1

A short description of assay [5]: qHTS of pediatric cancer cell lines to identify multiple opportunities for drug repurposing: Confirmatory screen for Rh41 cells (AID 1347123).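 Also: 48 h compound exposure; nearly all actives have a fitted effect of over 60% in size.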 The essentials: as §1
Assay [6] can be described thus: qHTS of pediatric cancer cell lines to identify multiple opportunities for drug repurposing: Confirmatory screen for RD cells (AID 1347124).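 Also: cells exposed to compound for 48 h before viability readout; nearly all actives have a fitted effect of over 65% in size.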 The gist of the method: as §1
A short description of assay [7]: qHTS of pediatric cancer cell lines to identify multiple opportunities for drug repurposing: Confirmatory screen for Rh18 cells (AID 1347125). Also: nearly all actives have a fitted effect of over 55% in size. The gist of the method: as §1
Assay [8] is described as follows: qHTS of pediatric cancer cell lines to identify multiple opportunities for drug repurposing: Confirmatory screen for Rh30 cells (AID 1347126). Also: nearly all actives have a fitted effect of over 55% in size. The essentials:
as §1

A short description of assay [9]: qHTS of pediatric cancer cell lines to identify multiple opportunities for drug repurposing: Confirmatory screen for Saos-2 cells (AID 1347127). Also: nearly all actives have a fitted effect of over 60% in size. The essentials:
as §1

Assay [10] in a line: qHTS of pediatric cancer cell lines to identify multiple opportunities for drug repurposing: Confirmatory screen for OHS-50 cells (AID 1347128).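 Also: compound exposure lasted 48 h at 37 degrees C; nearly all actives have a fitted effect of over 55% in size.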 The gist of the method: as §1
Assay [11] is described as follows: qHTS of pediatric cancer cell lines to identify multiple opportunities for drug repurposing: Confirmatory screen for SK-N-SH cells (AID 1347129).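 Also: cells exposed to compound for 48 h before viability read; nearly all actives have a fitted effect of over 60% in size.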 The essentials: as §1
A further assay has as its target Furin (Homo sapiens) (UniProt P09958). Nature of the assay: Furin counterscreen qHTS for Zika virus inhibitors (AID 1347149). Also: nearly all actives have a fitted effect of over 70% in size. The gist of the method: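 Counterscreen measures cleavage of 2 microM BOC-RVRR-AMC, below its ~15 microM Km, by 5 nM full-length human furin at pH 7.0 after a 15-min compound preincubation. Inhibition derives from the 15-min fluorescence increase at 37C.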

Assay [12] deals with Zika virus NS2B-NS3 protease (linked construct). Put plainly: Confirmatory screen NINDS AMC qHTS for Zika virus inhibitors (AID 1347152). Also: nearly all actives have a fitted effect of over 70% in size. The essentials: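 In this dose-response qHTS, AMC release from 10 microM Bz-Nle-KRR-AMC by 1 nM linked protease is measured over 15 minutes (about 20% conversion) at pH 8.0. Percent inhibition is fitted to a 4-parameter Hill curve.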
The subject of assay [13] is Zika virus NS2B-NS3 protease (unlinked complex). Put plainly: Confirmatory screen GU AMC qHTS for Zika virus inhibitors (AID 1347153).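 Also: enzyme at 25 nM with substrate at 10 µM below its Km of 18.3 µM; nearly all actives have a fitted effect of over 70% in size.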 The gist of the method:
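Unlinked NS2B-NS3 complex (25 nM) in 10 mM Tris-HCl pH 8.0, 0.01% Tween 20 preincubated 15 min with compound, then 10 microM Bz-Nle-KRR-AMC (Km 18.3 µM). Fluorescence change over 15 min, normalized, Hill-fitted.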

The subject of assay [14] is Zika virus NS2B-NS3 protease. Nature of the assay: Primary screen GU AMC qHTS for Zika virus inhibitors (AID 1347154). Also: nearly all actives have a fitted effect of over 70% in size. The essentials:
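Unlinked Zika NS2B hydrophilic domain/NS3 protease domain noncovalent complex (25 nM final) in 10 mM Tris-HCl pH 8.0, 0.01% Tween 20, with AMC peptide substrate. Fluorescence (ex 340, em 450 nm) change over 15 min, room temperature; percent inhibition fitted to 4-parameter Hill equation.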

A short description of assay [15]: qHTS of pediatric cancer cell lines to identify multiple opportunities for drug repurposing: Confirmatory screen for MG 63 (6-TG R) cells (AID 1347119). Also: nearly all actives have a fitted effect of over 55% in size. The essentials:
as §1

The nature of assay [16]: qHTS of pediatric cancer cell lines to identify multiple opportunities for drug repurposing: Confirmatory screen for control Hh wild type fibroblast cells (AID 1347121). Also: nearly all actives have a fitted effect of over 70% in size. The gist of the method: as §1
Assay [17] can be described thus: qHTS of pediatric cancer cell lines to identify multiple opportunities for drug repurposing: Confirmatory screen for TC32 cells (AID 1347118).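 Also: cells exposed to compound for 48 h before the read; nearly all actives have a fitted effect of over 65% in size.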 The gist of the method:
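TC32 cells, 500-1,000/well in growth medium, compound-treated 48 h at 37 °C; viability from CellTiter-Glo luminescence. Primary screen: MIPE 11-point (0.78 nM–46 µM final), NPC 8-point (0.59 nM–46 µM final); confirmatory at 11-point dilutions.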

Results filed as inconclusive are left out. Calls of active or inactive are those of the source. Calls follow the shape of the dose curve; as a rule, active = well fitted curve in the direction sought with a large enough effect; inconclusive = small, poorly fitted or top-dose-only effect, or another doubt; inactive = no such curve, though single readings can be large; an effect the other way counts as inactive or inconclusive.
Potency is read from the fitted curve at half-maximal effect.

Furin (Homo sapiens), sequence (P09958 whole entry, looked up): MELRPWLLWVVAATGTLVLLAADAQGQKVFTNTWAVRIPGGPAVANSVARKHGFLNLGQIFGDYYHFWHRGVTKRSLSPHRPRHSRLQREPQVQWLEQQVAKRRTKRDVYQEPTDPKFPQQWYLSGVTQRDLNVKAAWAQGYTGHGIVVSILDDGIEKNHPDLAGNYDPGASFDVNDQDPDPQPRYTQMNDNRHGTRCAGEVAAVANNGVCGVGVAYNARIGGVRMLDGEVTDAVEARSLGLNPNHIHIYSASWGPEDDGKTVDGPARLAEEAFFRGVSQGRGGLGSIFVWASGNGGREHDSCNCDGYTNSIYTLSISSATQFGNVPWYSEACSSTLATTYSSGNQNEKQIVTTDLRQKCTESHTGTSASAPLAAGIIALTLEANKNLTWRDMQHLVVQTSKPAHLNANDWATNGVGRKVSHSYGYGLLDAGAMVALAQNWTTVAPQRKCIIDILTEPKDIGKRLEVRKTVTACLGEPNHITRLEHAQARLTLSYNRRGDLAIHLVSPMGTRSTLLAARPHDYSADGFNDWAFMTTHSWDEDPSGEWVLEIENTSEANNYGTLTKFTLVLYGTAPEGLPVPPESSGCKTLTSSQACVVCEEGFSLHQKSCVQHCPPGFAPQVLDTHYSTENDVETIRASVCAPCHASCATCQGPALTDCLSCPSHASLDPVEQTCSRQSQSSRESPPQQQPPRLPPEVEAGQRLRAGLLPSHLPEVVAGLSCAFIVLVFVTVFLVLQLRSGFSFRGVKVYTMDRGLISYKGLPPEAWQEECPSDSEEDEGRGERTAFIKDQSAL

Consider `CCS(=O)(=O)c1cccc(-c2cc(C(=O)NC3CCN(C)CC3)c(C)c3[nH]c4ncc(C)cc4c23)c1`, for which the Potency was 16.5 µM (active) in assay [1]; 5.22 µM (active) in assay [2]; 1.85 µM (active) in assay [3]; 10.4 µM (active) in assay [4]; 0.657 µM (active) in [5]; 2.61 µM (active) in assay [6]. Besides, the Potency in assay [7] is 1.85 µM (active); in assay [8], 0.522 µM (active); in assay [9], 1.04 µM (active); in [10], 1.85 µM (active); in assay [11], 2.09 µM (active); with Furin (Homo sapiens) it was 24.1 µM (active). For the same compound, the Potency in assay [12], in [13] and in assay [14] was 24.1 µM (active) in each case.

Take `Cc1ccc(NC(=O)C2(c3ccc4c(c3)OC(F)(F)O4)CC2)nc1-c1cccc(C(=O)O)c1`: the Potency entry in [1], in [3], in assay [15], in [16], in assay [9] and in [11] was “inactive” in each case. For the same compound, in assay [14], the Potency entry was “inactive”. In addition, the Potency in [4] was 9.27 µM (active); in assay [5] it was 8.27 µM (active); in assay [8], 9.27 µM (active).

As to `CS(=O)(=O)N1CCN(Cc2cc3nc(-c4cccc5[nH]ncc45)nc(N4CCOCC4)c3s2)CC1`, the Potency is 6.03 µM (active) in [1]; 21.4 µM (active) in [2]; 15.1 µM (active) in assay [3]; 0.851 µM (active) in [5]; 1.07 µM (active) in [7]; 1.07 µM (active) in assay [8]. Moreover, the Potency is 5.37 µM (active) in assay [10] and 4.29 µM (active) in assay [11].

Consider `CCCCc1nc2cc(C=CC(=O)NO)ccc2n1CCN(CC)CC`, for which the Potency in assay [1] was 3.29 µM (active); in assay [2], 2.93 µM (active); in [3], 1.85 µM (active); in assay [15], 1.31 µM (active); in [4] it was 1.85 µM (active); in assay [5] it was 1.31 µM (active). Moreover, the Potency in assay [7] was 1.47 µM (active); in assay [8], 3.69 µM (active); in [9], 2.61 µM (active); in assay [10] it was 2.93 µM (active); in assay [11] it was 3.32 µM (active). Also, the Potency entry in assay [14] is “inactive”.

On to `CCC(=C(c1ccccc1)c1ccc(OCCN(C)C)cc1)c1ccccc1`, for which the Potency result in assay [1], in assay [2], in [16], in assay [5], in assay [8] and in assay [14] was “inactive” throughout. Besides, the Potency in assay [17] was 20.8 µM (active); in [9] it was 18.5 µM (active).

With `Nc1ncnc2c1c(-c1cnc3[nH]ccc3c1)nn2C1CCCC1`, the Potency is 10.4 µM (active) in assay [1]; 2.33 µM (active) in assay [2]; 2.33 µM (active) in assay [3]; 0.414 µM (active) in [15]; 2.93 µM (active) in [7]; 0.585 µM (active) in assay [8]. Also, the Potency in assay [9] is 1.85 µM (active); in assay [10], 1.85 µM (active); in [11] it was 1.87 µM (active). Also, the Potency entry in [14] is “inactive”.

Take `O=c1[nH]nc(Sc2ncc([N+](=O)[O-])s2)n1-c1ccc2c(c1)OCCO2`: the Potency in assay [1] is 7.37 µM (active); in assay [2], 13.1 µM (active); in assay [3], 16.5 µM (active); in assay [15] it was 11.7 µM (active); in assay [4] it was 9.27 µM (active); in assay [5] it was 10.4 µM (active). The Potency in assay [6] was 9.27 µM (active); in [8] it was 7.37 µM (active); in assay [9], 8.27 µM (active); in [10] it was 13.1 µM (active); in assay [11], 9.35 µM (active). Besides, in assay [14], the Potency entry was “inactive”.

Consider `Cc1c(Cn2c(C)nc3c(C(=O)O)cc(N4CCOCC4)cc32)cccc1C(F)(F)F`, for which the Potency entry in assay [1], in assay [2], in assay [15], in assay [16], in assay [5] and in assay [6] was “inactive” each time. The Potency result in [7], in [8] and in assay [9] was “inactive” each time. Moreover, the Potency in assay [4] is 23.3 µM (active).

Regarding `CC1(C)CCC(c2ccc(Cl)cc2)=C(CN2CCN(c3ccc(C(=O)NS(=O)(=O)c4ccc(N[C@H](CCN5CCOCC5)CSc5ccccc5)c(S(=O)(=O)C(F)(F)F)c4)cc3)CC2)C1`, the Potency result in assay [1], in [3], in [17], in [15], in assay [16] and in assay [4] was “inactive” in each case. The Potency result in [5], in assay [7], in assay [9] and in assay [10] was “inactive” each time.

For `Cc1cnc(Nc2ccc(F)cc2Cl)nc1-c1c[nH]c(C(=O)N[C@H](CO)c2cccc(Cl)c2)c1`, the Potency result in assay [1], in assay [3], in assay [17], in [15], in assay [16] and in [7] was “inactive” each time. The Potency result in [9] was “inactive”. For the same compound, the Potency is 6.57 µM (active) in assay [4], 18.5 µM (active) in assay [5] and 18.7 µM (active) in [11].

`COc1cc2c(Oc3ccc(-c4cnc(Nc5ccc(F)cc5)n(C)c4=O)cc3F)ccnc2cc1OCCCN1CCOCC1`: the Potency in [1] is 18.5 µM (active); in assay [2], 14.7 µM (active); in assay [3], 18.5 µM (active); in [15], 2.93 µM (active); in assay [4] it was 4.65 µM (active); in [5], 3.69 µM (active). Moreover, the Potency in [6] is 11.7 µM (active); in assay [7], 8.27 µM (active); in [8], 4.65 µM (active); in assay [9] it was 7.37 µM (active); in [10], 3.69 µM (active); in assay [11] it was 3.32 µM (active). Also, the Potency in assay [14] was 24.1 µM (active).

On to `C=CC(=O)N1CCC[C@@H](n2nc(-c3ccc(Oc4ccccc4)cc3)c3c(N)ncnc32)C1`, for which the Potency in [1] is 9.27 µM (active); in [17], 7.37 µM (active); in [5], 14.7 µM (active); in assay [8], 10.4 µM (active). Moreover, the Potency entry in [2] and in assay [16] was “inactive” in each case.

On to `CC(NCc1ccc2c(c1)nc(NC(=O)c1ccc(-c3cn[nH]c3)s1)n2CC(C)(C)O)C(C)(C)C` (configuration not stated), for which the Potency in assay [1] was 0.827 µM (active); in assay [2], 1.04 µM (active); in [15] it was 1.31 µM (active); in [16] it was 7.37 µM (active); in assay [4] it was 0.928 µM (active); in assay [5], 0.737 µM (active). The Potency in [6] was 0.928 µM (active); in assay [7] it was 2.61 µM (active); in assay [8] it was 0.657 µM (active); in assay [9], 0.928 µM (active); in assay [10] it was 0.827 µM (active); in [11], 0.833 µM (active).

As to `O=C(C=Cc1cccnc1)NCCCCC1CCN(C(=O)c2ccccc2)CC1`, the Potency entry in assay [1], in assay [3], in assay [15], in [16], in [4] and in assay [5] was “inactive” throughout. The Potency result in [7], in [8], in [10], in assay [11] and in assay [14] was “inactive” in each case.
